Data taken from the supplement of paper PMC13380429.

System: Vero E6 infected with SARS-CoV-2
Assay: inhibition of SARS-CoV-2 cytopathic effect; higher = more antiviral protection, active = above 15
Conditions: 48 h

Measured: inhibition of SARS-CoV-2 cytopathic effect

C[C@@H]1CN(c2c(F)c(N)c3c(=O)c(C(=O)O)cn(C4CC4)c3c2F)C[C@H](C)N1 [sparfloxacin]
inactive: 1 nM 2.08% | 8.33 nM 2.09% | 100 nM 0.77% | 833.33 nM -1.72% | 10000 nM -2.31%

CCOC(=O)Nc1cc(-c2ccc(C)c(NS(C)(=O)=O)c2)nn2c(C)nnc12 [bromosporine]
inactive: 1 nM -4.03% | 8.33 nM -0.62% | 100 nM -0.65% | 833.33 nM -0.48% | 10000 nM -19.3%

CCCN1C[C@H](CSC)C[C@@H]2c3cccc4[nH]cc(c34)C[C@H]21 [pergolide]
inactive: 1 nM -0.15% | 8.33 nM -0.75% | 100 nM 0.68% | 833.33 nM 0.65% | 10000 nM -1.92%

CCCCNc1cc(C(=O)O)cc(S(N)(=O)=O)c1Oc1ccccc1 [bumetanide]
inactive: 1 nM 0.26% | 8.33 nM 2.83% | 100 nM 0.69% | 833.33 nM 1.71% | 10000 nM 1.07%

CCN1C[C@]2(OC(=O)c3ccccc3NC(C)=O)CC[C@H](OC)[C@@]34[C@@H]2C[C@@H]([C@@H]13)[C@@]1(O)C[C@H](OC)[C@H]2C[C@@H]4[C@]1(O)[C@H]2OC [lappaconite]
inactive: 1 nM 6.58% | 8.33 nM 2.61% | 100 nM 1.75% | 833.33 nM 0.15% | 10000 nM 0.28%

C[N+]12CCCCC1CCC(=C(c1cccs1)c1cccs1)C2 (stereo not given) [tiquizium]
inactive: 1 nM -3.91% | 8.33 nM -0.22% | 100 nM 2.71% | 833.33 nM -2.14% | 10000 nM -3.03%

CS(=O)(=O)c1ccc(-c2cc(Br)sc2-c2ccc(F)cc2)cc1
inactive: 1 nM 3.29% | 8.33 nM -0.45% | 100 nM -5.25% | 833.33 nM -3.46% | 10000 nM -5.5%

CC(C)[C@H](O)C(=O)N[C@@H](C)C(=O)N[C@@H]1C(=O)N(C)CCc2ccccc21 [semagacestat]
inactive: 1 nM -0.47% | 8.33 nM 3.54% | 100 nM -1.88% | 833.33 nM -1.76% | 10000 nM -3.08%

CC[C@H](CC#N)OC(=O)N[C@@H](C)c1cccc(NC(=O)Nc2ccc(-c3cnco3)c(OC)c2)c1
inactive: 1 nM 0.48% | 8.33 nM 4.56% | 100 nM 0.06% | 833.33 nM 10.2% | 10000 nM 13.2%

N#Cc1ncccn1 [2-cyanopyrimidine]
inactive: 1 nM 4.29% | 8.33 nM 5.63% | 100 nM 4.71% | 833.33 nM 6.33% | 10000 nM 4.34%

CCS(=O)(=O)N(Cc1cccnc1)c1cccc(-c2ccc(C#N)cc2)c1
inactive: 1 nM 1.24% | 8.33 nM 1.74% | 100 nM 1.23% | 833.33 nM 4.38% | 10000 nM 8.38%

NCCCC[C@H](N[C@@H](CCc1ccccc1)C(=O)O)C(=O)N1CCC[C@H]1C(=O)O [lisinopril]
inactive: 1 nM 0.42% | 8.33 nM 0.67% | 100 nM 0.78% | 833.33 nM 0.97% | 10000 nM 1.56%

c1cc(CN2CCCCC2)cc(OCCCNc2nc3ccccc3s2)c1 [zolantidine]
inactive: 1 nM 0.78% | 8.33 nM 3.51% | 100 nM 1.37% | 833.33 nM 4.09% | 10000 nM 4.6%

CC(C)(C)/[N+]([O-])=C/c1ccc(S(=O)(=O)O)cc1S(=O)(=O)O
inactive: 1 nM -1.02% | 8.33 nM -0.15% | 100 nM -0.41% | 833.33 nM 0.47% | 10000 nM 0.8%

C/C(=N\c1ccccc1N)c1c(C)cc(=O)n(O)c1O
inactive: 1 nM -2.19% | 8.33 nM -2.18% | 100 nM -1.91% | 833.33 nM 3.65% | 10000 nM 1.35%

CC/C=C(\C(=O)N[C@@H]1C(=O)N2C(C(=O)OCOC(=O)C(C)(C)C)=C(COC(N)=O)CS[C@H]12)c1csc(N)n1 [cefcapene-pivoxil]
inactive: 1 nM -0.85% | 8.33 nM -2.87% | 100 nM -0.76% | 833.33 nM 1.69% | 10000 nM -0.26%

CC1(C)S[C@@H]2[C@H](NC(=O)[C@H](NC(=O)N3CCN(S(C)(=O)=O)C3=O)c3ccccc3)C(=O)N2[C@H]1C(=O)O [mezlocillin]
inactive: 1 nM -0.34% | 8.33 nM 0.68% | 100 nM -1.11% | 833.33 nM -0.82% | 10000 nM 0.79%
